About 79,000 compounds went through this panel and 15% of them were active in at least one assay; those are over-represented in the sample as a whole. Unmarked numbers belong to inactive results. No stated cut-off is given here; in the data, active means growth inhibition above about 70%; inactive means the rest.
Assay: NCI Yeast Anticancer Drug Screen. Data for the rad50 strain (AID 155);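 further: 0% = growth of vehicle-only cultures of the same strain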
Conditions: S. cerevisiae rad50 strain growth inhibition; at 50.0 µM; hits give high values
In short: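 Cells are treated with compound, grown, and their growth is then scored against vehicle-only cultures of the same repair-deficient yeast strain.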

Structure (SMILES)	growth inhibition [%]
C#CCN(C)Cc1cc(OC)c(OC)c(OC)c1	-43.2
O=[N+]([O-])c1ccccc1Sc1ccc2c3c(cccc13)CN(CCCO)C2	66.3
O=C1CC(C2OCOC3COCOC32)CC(=O)N1 (stereo not given)	4.15
CCCCCc1cc(O)cc2c1Oc1cc(O)cc(C(=O)CCCC)c1C(=O)O2	4
Nc1ccc2ccc(S(=O)(=O)O)cc2c1	-17.7
CC1C(NNC(N)=O)Oc2cc3c(cc2C1c1ccccc1O)OCO3 (stereo not given)	-5.7
CC(C)(CO)N=Cc1ccc(Cl)c(Cl)c1	2.35
CC(=O)Oc1ncnc2c1cnn2C	-8.95
CC1CCCCN1CCCO (stereo not given)	14.6
Nc1ccc(S(=O)(=O)Nc2nc3ccccc3nc2Nc2ccc(S(N)(=O)=O)cc2)cc1	6.3
CCOC(=O)c1ccc(NC(=O)Nc2cc(Cl)ncn2)cc1	10.1
COC(=O)CN1C(=O)OC(c2ccccc2)C1=O (stereo not given)	-0.4
O=c1[nH]c2cc([N+](=O)[O-])ccc2nc1/C=C(\O)c1ccco1	7.7
FC(F)(F)c1cccc(NC(=S)Nc2ccccc2S)c1	24
O=C(O)CSc1c(Cl)c(=O)oc2ccc(Cl)cc12	30.3
Cc1ccc2nc(-c3ccc(CSC(=N)N)cc3)oc(=O)c2c1	40.2
CCN(CC)/[N+]([O-])=N/OC	-13.6
CCCCCCCCCCCCCCCCOC(=O)c1cc([N+](=O)[O-])cc([N+](=O)[O-])c1Sc1ncnc2nc[nH]c12	-3.8
COC(=O)[C@H]1C=C[C@H](OC2OC(COC(C)=O)C(OC(C)=O)C(OC(C)=O)C2OC(C)=O)n2c(=O)n(-c3ccccc3)c(=O)n21 (stereo not given in full)	8.3
Cc1ccc(/C(O)=C/c2nc3ccc([N+](=O)[O-])cc3nc2/C=C(\O)c2ccc(C)cc2)cc1	13.8

Structure (SMILES)	growth inhibition [%]
CCCCOCN1COCN(COCCCC)C1=O	-2.3
CC1CCCC(C)C1O (stereo not given)	-19.7
CS(=O)(=O)c1nc2ncnc(N)c2[nH]1	-6.2
NC1=Nc2ccccc2Sc2nncn21	-18.2
COc1c2cc(C(C)(C)C)cc1CSCc1cc(C(C)(C)C)cc(c1OC)CCCCC2	-1.25
NCCNC(=O)CCC(CN(CC(=O)O)CC(=O)O)N(CC(=O)O)CC(=O)O (stereo not given)	42.8
O=C(OCCSC(=S)N1CCCCC1)c1ccccc1	-13.5
Cc1ccccc1C(=O)c1ccc2ccccc2c1	11.4
O=C1NCC2Cc3ccccc3C(c3ccccc3)=C12 (stereo not given)	-1.6
O=C(O)c1cncc(C(=O)O)c1	-37
OC1CCC2CCCC2C1 (stereo not given)	1.6
O=C1CSC(c2ccc([N+](=O)[O-])cc2)N1c1nc(-c2ccc3c(c2)CCCC3)cs1 (stereo not given)	32.1
CC(=O)Oc1c(C)cc2c(c1C)C(C)(C)CN2C(=O)C(C)(C)C	16.9
CCC(Oc1ccc(OC)c2c1C(=O)CCC2)C(=O)O (stereo not given)	5.95
NC(=O)C(CC(=O)O)NC(=O)c1ccccc1 (stereo not given)	8.05
C=CCC(c1ccccc1)(c1ccccc1)c1ccccc1	-3.35
NC(Cc1ccc(S(=O)(=O)O)cc1)C(=O)NC(Cc1ccc(S(=O)(=O)O)cc1)C(=O)NC(Cc1ccc(S(=O)(=O)O)cc1)C(=O)O (stereo not given)	-4.25
CCc1cc2c(c3c1CCCC3=O)CC1(C2)Cc2cc(CC)c3c(c2C1)C(=O)CCC3	6.05
COC(=O)c1nn2c(=O)n(C(C)=O)c3ccccc3c2c1C(=O)OC	27.2
COC(=N)c1ncn(Cc2ccccc2)c1N	-21.6

Assay: NCI Yeast Anticancer Drug Screen. Data for the mec2-1 strain (AID 157)
Conditions: S. cerevisiae mec2-1 strain, at 50.0 µM, hits give high values
In short: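 Compounds were applied to mec2-1 yeast cells. Their growth was then compared with that of vehicle-treated cultures to give growth inhibition.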

Structure (SMILES)	growth inhibition [%]
C#CCN(C)Cc1cc(OC)c(OC)c(OC)c1	-0.75
O=[N+]([O-])c1ccccc1Sc1ccc2c3c(cccc13)CN(CCCO)C2	7.05
O=C1CC(C2OCOC3COCOC32)CC(=O)N1 (stereo not given)	-5.1
CCCCCc1cc(O)cc2c1Oc1cc(O)cc(C(=O)CCCC)c1C(=O)O2	-17.2
Nc1ccc2ccc(S(=O)(=O)O)cc2c1	-19.9
CC1C(NNC(N)=O)Oc2cc3c(cc2C1c1ccccc1O)OCO3 (stereo not given)	-25.4
CC(C)(CO)N=Cc1ccc(Cl)c(Cl)c1	-13.2
CC(=O)Oc1ncnc2c1cnn2C	-1.65
CC1CCCCN1CCCO (stereo not given)	-32.4
Nc1ccc(S(=O)(=O)Nc2nc3ccccc3nc2Nc2ccc(S(N)(=O)=O)cc2)cc1	-5.05
CCOC(=O)c1ccc(NC(=O)Nc2cc(Cl)ncn2)cc1	-6.55
COC(=O)CN1C(=O)OC(c2ccccc2)C1=O (stereo not given)	1.15
O=c1[nH]c2cc([N+](=O)[O-])ccc2nc1/C=C(\O)c1ccco1	-14.2
FC(F)(F)c1cccc(NC(=S)Nc2ccccc2S)c1	20.2
O=C(O)CSc1c(Cl)c(=O)oc2ccc(Cl)cc12	-6.6
Cc1ccc2nc(-c3ccc(CSC(=N)N)cc3)oc(=O)c2c1	43.5
CCN(CC)/[N+]([O-])=N/OC	-0.3
CCCCCCCCCCCCCCCCOC(=O)c1cc([N+](=O)[O-])cc([N+](=O)[O-])c1Sc1ncnc2nc[nH]c12	-7.8
COC(=O)[C@H]1C=C[C@H](OC2OC(COC(C)=O)C(OC(C)=O)C(OC(C)=O)C2OC(C)=O)n2c(=O)n(-c3ccccc3)c(=O)n21 (stereo not given in full)	14
Cc1ccc(/C(O)=C/c2nc3ccc([N+](=O)[O-])cc3nc2/C=C(\O)c2ccc(C)cc2)cc1	-3.45

Structure (SMILES)	growth inhibition [%]
CCCCOCN1COCN(COCCCC)C1=O	-17.4
CC1CCCC(C)C1O (stereo not given)	-28.1
CS(=O)(=O)c1nc2ncnc(N)c2[nH]1	-18.1
NC1=Nc2ccccc2Sc2nncn21	-43.9
COc1c2cc(C(C)(C)C)cc1CSCc1cc(C(C)(C)C)cc(c1OC)CCCCC2	-3.4
NCCNC(=O)CCC(CN(CC(=O)O)CC(=O)O)N(CC(=O)O)CC(=O)O (stereo not given)	69.7
O=C(OCCSC(=S)N1CCCCC1)c1ccccc1	-8.6
Cc1ccccc1C(=O)c1ccc2ccccc2c1	26.2
O=C1NCC2Cc3ccccc3C(c3ccccc3)=C12 (stereo not given)	-1.1
O=C(O)c1cncc(C(=O)O)c1	-12.7
OC1CCC2CCCC2C1 (stereo not given)	-1.7
O=C1CSC(c2ccc([N+](=O)[O-])cc2)N1c1nc(-c2ccc3c(c2)CCCC3)cs1 (stereo not given)	2.85
CC(=O)Oc1c(C)cc2c(c1C)C(C)(C)CN2C(=O)C(C)(C)C	-20.2
CCC(Oc1ccc(OC)c2c1C(=O)CCC2)C(=O)O (stereo not given)	1
NC(=O)C(CC(=O)O)NC(=O)c1ccccc1 (stereo not given)	1.15
C=CCC(c1ccccc1)(c1ccccc1)c1ccccc1	5.25
NC(Cc1ccc(S(=O)(=O)O)cc1)C(=O)NC(Cc1ccc(S(=O)(=O)O)cc1)C(=O)NC(Cc1ccc(S(=O)(=O)O)cc1)C(=O)O (stereo not given)	-14.8
CCc1cc2c(c3c1CCCC3=O)CC1(C2)Cc2cc(CC)c3c(c2C1)C(=O)CCC3	-9.9
COC(=O)c1nn2c(=O)n(C(C)=O)c3ccccc3c2c1C(=O)OC	4.85
COC(=N)c1ncn(Cc2ccccc2)c1N	-28.6
